rCAG RNA binder: binders of r(CAG) RNA repeats, primary screen, biochemical, fluorescence | r(CAG) RNA repeat, TO-PRO-1 dye displacement fluorescence | inhibition, % at 3 µM | actives 1.3% (n = 370,000);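 active = inhibition above the plate cutoff, the mean of all test compounds on that plate plus 3 SD, cut at about 35% in these data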;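 note: 0% = DMSO alone and 100% = 100 µM mitoxantrone as full dye displacement; higher means more dye released from RNA so lower well fluorescence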
Exocytosis inh: LAMP-1 surface exposure blockers, TALL-104 cells – cell-based, flow cytometry, MLPCN library, primary screen; TALL-104 LAMP-1 surface exposure; cells stimulated with thapsigargin and PMA; actives 0.66% (n = 360,000); AID 651702, 2012; inhibition, % at 10 µM;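 active = inhibition above about 55%, limit read from the data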
PG9 binder: binders of HIV-1 gp120 antibody PG9, primary screen, biochemical, TR-FRET | actives 0.43% (n = 360,000) | TR-FRET gp120-PG9 antibody binding | inhibition, % at 6.7 µM | HIV-1 gp120 / PG9 antibody interaction; in the data active = inhibition above about 8.5%
ABCB6 inh MLPCN: ABCB6 transporter inhibitors, primary screen, K562-ABCB6 cells, flow cytometry, MLPCN library; ATP-binding cassette sub-family B member 6 (Homo sapiens), Q9NP58; K562-ABCB6 porphyrin accumulation, 1 h; stronger effect = lower value; fluorescence ratio to DMSO, % at 10 µM; actives 0.19% (n = 360,000);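 active = fluorescence ratio to DMSO below 75%, the collection mean minus 3 SD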;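 note: signal is porphyrin accumulated inside mitochondria; 100% equals median channel fluorescence of DMSO control wells; lower ratio means ABCB6 inhibition with less porphyrin fluorescence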
Target sequence (Q9NP58 whole entry, looked up): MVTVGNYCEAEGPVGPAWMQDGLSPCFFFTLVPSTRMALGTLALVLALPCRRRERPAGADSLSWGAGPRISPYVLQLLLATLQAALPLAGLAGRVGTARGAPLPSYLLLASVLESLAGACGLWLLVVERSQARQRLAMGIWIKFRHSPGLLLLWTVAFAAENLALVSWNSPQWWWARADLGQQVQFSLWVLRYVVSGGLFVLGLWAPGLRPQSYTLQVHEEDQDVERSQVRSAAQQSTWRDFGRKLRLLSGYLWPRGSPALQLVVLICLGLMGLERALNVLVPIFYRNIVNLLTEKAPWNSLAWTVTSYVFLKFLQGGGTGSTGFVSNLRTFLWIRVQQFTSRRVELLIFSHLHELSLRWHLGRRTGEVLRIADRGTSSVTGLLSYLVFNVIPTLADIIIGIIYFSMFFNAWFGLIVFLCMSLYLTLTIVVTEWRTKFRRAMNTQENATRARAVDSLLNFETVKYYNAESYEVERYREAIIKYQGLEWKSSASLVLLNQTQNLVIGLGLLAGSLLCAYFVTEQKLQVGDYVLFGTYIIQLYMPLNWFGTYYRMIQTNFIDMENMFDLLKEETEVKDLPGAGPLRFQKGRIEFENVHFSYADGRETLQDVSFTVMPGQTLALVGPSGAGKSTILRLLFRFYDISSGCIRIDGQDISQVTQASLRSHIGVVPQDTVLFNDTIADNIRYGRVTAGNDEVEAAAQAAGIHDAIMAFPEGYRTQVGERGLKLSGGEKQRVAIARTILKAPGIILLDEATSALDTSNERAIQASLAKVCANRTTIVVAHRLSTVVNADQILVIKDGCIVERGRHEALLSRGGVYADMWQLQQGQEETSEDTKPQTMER
rCAG bind conf: small molecules binding CAG repeat RNA – biochemical, fluorescence, confirmation; inhibition, % at 3 µM; actives 70% (n = 4,300); r(CAG) RNA repeat, TO-PRO-1 dye displacement fluorescence; AID 652065, 2013; shares compounds with rCAG RNA binder;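 active = inhibition above a per-plate cutoff, the mean inhibition of sample wells plus 3 SD, cut at about 35% in these data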;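 note: loss of TO-PRO-1 fluorescence as compound displaces dye from 1x1 AA loop RNA; 0% = DMSO only wells and 100% = 100 µM mitoxantrone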
dCAG dye counter: displacement of TO-PRO-1 from CAG DNA duplex, counter-screen for rCAG RNA repeat binder project, biochemical, fluorescence, TO-PRO-1 dye, d(CAG) DNA oligo | shares compounds with rCAG RNA binder | d(CAG) DNA oligo TO-PRO-1 dye displacement | inhibition, % at 3 µM | actives 94% (n = 4,300) | AID 652068, 2013;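 active = inhibition above its plate's cutoff, the mean test-well inhibition plus 3 SD, cut at about 4.8% in these data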;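 note: 0% = DNA dye mix with DMSO and 100% = 100 µM mitoxantrone; hits displace the dye from DNA and so lower well fluorescence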
DNA CAG DR: inhibitors of DNA CAG/GTC TO-PRO-1 complex, dose response, counter-screen for rCAG RNA repeat binder project, biochemical, fluorescence, TO-PRO-1 dye; shares compounds with rCAG RNA binder; DNA CAG/GTC duplex TO-PRO-1 dye displacement fluorescence; IC50, µM; actives 20% (n = 250); in the data active = IC50 below about 10 µM
An asterisk follows results filed as active; i = inactive; x = no result shown. Sampled rows, rich in hits. Any-hit rate of the full collection: about 2.5%.

SMILES	rCAG RNA binder	Exocytosis inh	PG9 binder	ABCB6 inh MLPCN	rCAG bind conf	dCAG dye counter	others
CCOC(=O)c1n[nH]n2c1nc(=O)c1ccccc12	3.5	-0.1	-2.1	104.0	x	x
CCC(=O)Nc1ccc(S(=O)(=O)Nc2cc(C)on2)cc1	-0.6	-1.2	-1.5	100.0	x	x
COc1cc(C=NNc2ccc(S(=O)(=O)Nc3ccccc3C(=O)O)cc2[N+](=O)[O-])ccc1O	89.9*	6.0	-4.8	96.0	90.5*	68.7*
COC(=O)C1=C(C)N(Cc2ccccc2C(F)(F)F)C(=NCc2ccc(OC)cc2)NC1c1ccccc1C(F)(F)F (stereo unspecified)	4.0	x	-0.9	x	x	x
COc1ccc(NC(=O)CSc2nnc(-c3ccccn3)n2N)cc1	0.9	-2.2	0.8	98.0	x	x
NS(=O)(=O)c1cccc(NC(=O)CSc2nc3nc(-c4cccs4)cc(C(F)(F)F)c3c(=O)[nH]2)c1	49.6*	-0.7	0.4	101.0	77.2*	44.8*
Cc1ccc(OCC(=O)OCC(=O)NC2CCS(=O)(=O)C2)cc1C (stereo unspecified)	-0.9	5.0	2.5	94.0	x	x
CCCNC(=O)[C@@H]1CCCN1C(=O)[C@@H]1Cc2ccccc2CN1	2.4	10.6	0.5	86.0	x	x
CC1=CC(C)(C)NC(=S)N1c1cccc2cc(S(=O)(=O)O)ccc12	43.4*	7.8	-2.1	104.0	87.1*	57.6*
Cc1cc2nc(-c3ccc(F)cc3)c(Cc3cccc(Cl)c3)n2c(C)c1Br	61.5*	-3.7	-2.6	133.0	28.8	8.4*
COc1ccc(C=Nn2c(-c3ccc(F)cc3)n[nH]c2=S)cc1OCc1ccccc1	34.6*	x	x	x	39.4*	11.9*
O=[N+]([O-])c1ccccc1S(=O)(=O)Nc1cccc(-c2ccc(N3CCCC3)nn2)c1	36.4*	6.1	-1.8	101.0	32.9	9.6*
CCc1ccc(Nc2nnc(SCC(=O)Nc3ccc(C(=O)O)cc3)s2)cc1	36.5*	-0.7	-3.4	95.0	21.6	5.0*
CCOC(=O)C1=C(CNCc2ccc(F)cc2)NC(=O)NC1c1cccc([N+](=O)[O-])c1 (stereo unspecified)	-2.8	-2.6	-1.2	97.0	x	x
O=C(CN1CCN(Cc2ccccc2Cl)C1=O)NCCCN1CCOCC1	-1.6	-3.6	0.3	93.0	x	x
Cc1ccc(NC(=S)NNc2ccc([N+](=O)[O-])cc2S(=O)(=O)Nc2ccccc2C(=O)O)cc1C	91.1*	-2.3	-0.9	100.0	93.5*	70.3*
CC12CCC(C/C1=N\N=C1\NC(=O)/C(=C\c3cccc(Br)c3)S1)C2(C)C (stereo unspecified)	49.7*	-2.7	-1.1	100.0	59.8*	27.7*
O=c1o[nH]c(-c2ccccc2)c1-c1ccccc1	3.5	-0.1	-2.8	95.0	x	x
Cc1nn(-c2ccccc2)c(C)c1/C=N/NC(=O)CSc1nnc(SCc2cccc3ccccc23)s1	6.4	1.2	-1.8	94.0	x	x
CNC(=O)C1Cc2c(-c3ccccc3Oc3ccccc3)ccnc2O1 (stereo unspecified)	-2.0	-3.5	0.8	102.0	x	x
O=C(O)Cn1cc(/C=N/NC(=O)c2cc3cc(Br)ccc3o2)c2ccccc21	50.3*	-0.5	-3.3	91.0	55.8*	17.4*
CCOc1ccc(S(=O)(=O)Nc2cccc(Cl)c2)cc1	5.9	-2.0	2.0	94.0	x	x
Cc1cc(NS(=O)(=O)c2ccc(NC(=O)CSc3nnc(-c4ccco4)n3-c3ccc(Cl)cc3)cc2)nc(C)n1	45.9*	x	x	x	33.3	12.2*
Nc1c(C(=O)NCC2CCCO2)sc2nc3c(c(-c4ccco4)c12)CC/C3=C\c1ccco1 (stereo unspecified)	59.9*	-1.8	-2.7	99.0	82.6*	52.6*
Cc1ccc([C@@H]2CC=C(C(=O)O)[C@H](c3cccc(Cl)c3)N2S(=O)(=O)c2ccccc2C)cc1	81.8*	2.6	-0.1	100.0	76.9*	43.4*
SMILES	rCAG RNA binder	Exocytosis inh	PG9 binder	ABCB6 inh MLPCN	rCAG bind conf	dCAG dye counter	others
Cc1cc(C)c(C#N)c(N2CCN(Cc3ccc4c(c3)OCO4)CC2)n1	-1.6	-2.0	-0.1	104.0	x	x
COCCCNc1nc2ccccc2nc1NS(=O)(=O)c1cc(Cl)ccc1Cl	50.0*	-2.0	-2.7	93.0	47.6*	14.5*
CC(Oc1ccccc1)C(=O)Nc1ccc(S(=O)(=O)Nc2nccs2)cc1 (stereo unspecified)	10.4	-12.2	1.3	92.0	x	x
COc1cc(/C=C2\SC(=S)N(CCC(=O)Nc3ccccc3)C2=O)cc(OC)c1OC	8.5	-5.3	1.1	94.0	x	x
CCOc1ccc(CCNC(=O)COC(=O)c2nc(Cl)ccc2Cl)cc1OCC	-1.0	0.3	-0.8	93.0	x	x
COc1ccc(OC)c(/C=C/c2ccc3cccc(O)c3n2)c1	9.6	2.0	-0.4	100.0	x	x
O=C(Nc1ccc(S(=O)(=O)Nc2cnc3ccccc3n2)cc1)c1cc(F)c(F)cc1Cl	39.7*	-10.6	-2.0	97.0	28.0	4.4
COC(=O)CC1=NN(c2ccc(OC)cc2)C(=O)C1	42.7*	-1.0	-3.4	104.0	2.4	0.1
O=C(c1cc(O)c(O)c([N+](=O)[O-])c1)c1ccccc1F	35.3*	-3.7	-0.8	101.0	34.6*	6.4*
COc1ccc(-n2c(O)c(/C=N/NS(=O)(=O)c3ccc(C)cc3)c3ccccc3c2=O)cc1OC	66.2*	-0.7	-3.0	340.0	59.4*	24.1*
CCCCc1ccc(CC(=O)Nc2cc(S(=O)(=O)N3CCOCC3)ccc2O)cc1	47.7*	3.1	0.1	97.0	51.3*	16.1*
CC1(C(=O)NS(=O)(=O)c2ccc(Br)cc2)CCN1C(=O)C1(c2ccccc2)CC1 (stereo unspecified)	23.2	-3.4	0.5	99.0	x	x
COCCNC(=O)CSc1nnc(-c2ccccc2)c(-c2ccccc2)n1	-0.7	-2.6	-0.9	94.0	x	x
COC(=O)[C@]12C[C@H](CC(=O)NCCCN3CCCC3=O)C(=O)N(Cc3ccc4c(c3)OCO4)C1=C[C@H](COCc1ccccc1)O[C@@H]2C	2.0	x	-0.2	x	x	x
COC(=O)C1=CC(=O)C=C(OC)[C@@]12Oc1cc(C)cc(OC)c1C2=O	-2.3	x	x	x	x	x
